Reference: PubChem BioAssay (EPA / NIEHS)
Results filed as inconclusive are left out. Active and inactive are the calls of the source. The calls were made as follows: active = hit-call score of the fitted dose curve at least 0.9, where 1 is the maximum; inconclusive = response in the unintended direction; inactive = score below 0.9.

Assay: CCTE_Harrill_HTTr_CellCount_MCF7: CCTE's Cell Proliferation Assessment for the High-Throughput Transcriptomics (HTTr) Platform, Harrill Lab (AID 2284012);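 also: cells exposed to compound for six hours; intended direction is loss of nuclei count meaning fewer cells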
Description: This is a cell-based assay that evaluates cell viability and cell growth using high content imaging to count the number of Hoechst-labeled nuclei that are present in an assay well in 384-well format.This is a cell-based assay that evaluates cell viability and cell growth in MCF-7 cells. This was part of a full screening experiment. High content imaging is used to count the number of Hoechst-labeled nuclei that are present in an assay well in 384-well format.The assay component endpoint CCTE_Harrill_HTTr_CellCount_MCF7 was analyzed with bidirectional fitting relation to DMSO as the negative control and baseline of activity. Using a type of viability reporter, loss-of-signal activity can be used to understand changes in cell count. To generalize the intended target to other relatable targets, this assay endpoint is annotated to cell cycle, where the subfamily is cell count.
Chemicals were tested in MCF7 cells in an eight point dilution series with a six hour exposure duration.

outcome, inactive:
C=C(C)[C@@H]1CC[C@@H](C)C[C@@H]1O
O=[N+]([O-])c1cc(C(F)(F)F)ccc1Cl
CC1(C)[C@H]2CC[C@]1(C)[C@H](O)C2
CN(C)C(=N)N=C(N)N
CCCCCCCCCCCCCCCC(=O)O
CC(C)[C@H]1CC[C@@H](C)CC1=O
CCCCC(CC)COC(=O)/C=C\C(=O)OCC(CC)CCCC (stereo not given)
CC1(C)CCC(C)(C)c2cc(C(=O)Nc3ccc(C(=O)O)cc3)ccc21
CCCCCCCCCCCCCC(=O)O
COc1cc2ncnc(Nc3cccc(Cl)c3)c2cc1OC
CCCCCC(CO)CCC (stereo not given)
Clc1ccc2c(c1)C(N1CCNCC1)=Nc1ccccc1O2
C#C[C@]1(O)CC[C@H]2[C@@H]3CCC4=Cc5oncc5C[C@]4(C)[C@H]3CC[C@@]21C
c1ccc2[nH]ccc2c1
O=C1C(c2[nH]c3ccc(S(=O)(=O)O)cc3c2O)=Nc2ccc(S(=O)(=O)O)cc21
NCCCCCCN
N#Cc1ccccc1
CC1CCC2CC1C2(C)C (stereo not given)
C=CCOc1nc(OCC=C)nc(OCC=C)n1
BrC1CCC(Br)C(Br)CCC(Br)C(Br)CCC1Br (stereo not given)
O=C(O)CN(CCN(CC(=O)O)CC(=O)O)CCN(CC(=O)O)CC(=O)O
NC(=O)NC1NC(=O)NC1=O (stereo not given)
C=O
Nc1ccc(S(N)(=O)=O)cc1
CC(C)C[C@H]1C(=O)N2CCC[C@H]2[C@]2(O)O[C@](NC(=O)[C@@H]3C=C4c5cccc6[nH]c(Br)c(c56)C[C@H]4N(C)C3)(C(C)C)C(=O)N12
Cc1ccc(C=O)s1
CCCCCCCCCC=O
O=C(O)c1ccc(C(=O)O)cc1
Cc1c(N(C)C)c(=O)n(-c2ccccc2)n1C
O=C(O)c1cn(C2CC2)c2cc(N3CCNCC3)c(F)cc2c1=O
Clc1ccc(Cl)c(Cl)c1Cl
Cc1c(Cl)c(=O)oc2cc(O)ccc12
CCC(C)CCCC(C)(C)O (stereo not given)
CNC(=O)Oc1ccc2c(c1)[C@]1(C)CCN(C)[C@@H]1N2C
Cc1ccc(C(C)C)cc1O
C=CCOC(=O)CCC1CCCCC1
C[C@H]1C[C@@H]2[C@H]([C@@H](O)C[C@@]3(C)[C@H]2CC[C@]3(O)C(=O)CO)[C@@]2(C)C=CC(=O)C=C12
CCC(=O)OCc1ccccc1
CC(C)=CCCC(C)=CCCC(C)=CCO
CC1=CCC(O)(C(C)C)CC1 (stereo not given)
